Results from PubChem BioAssay (Tox21).
Values joined by “and” are separate entries in the source; they are usually repeats but may differ in a detail not shown here. Equal values may be shown once. Results filed as inconclusive are left out. A call without a number means that no potency is given here. Some compounds were tested as several samples or in several runs, with calls that do not always agree. Active and inactive are the calls of the source. Unless noted, the call rests on the fitted dose curve; in most records, active means well fitted curve in the direction sought with a large enough effect in the repeat runs; inconclusive means weak or mixed curves; inactive means no such curve, though single readings can be large; an effect the other way counts as inactive or inconclusive.

Experiments:
[1] = biological target: Luciferin 4-monooxygenase (Photinus pyralis) (UniProt P08659); assay: qHTS assay to identify small molecule inhibitors of firefly luciferase (AID 1224835); further: nearly all actives have a fitted effect of over 25% in size
Summary of the method: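 Inhibition of purified Photinus luciferase is measured by luminescence. Substrate levels (D-luciferin, ATP) sit at their KM values. Each compound is tested in a concentration series.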

[2] = qHTS assay to identify small molecule agonists of the constitutive androstane receptor (CAR) signaling pathway - cell viability counter screen (AID 1224836); further: nearly all actives have a fitted effect of over 45% in size
Summary of the method: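 HepG2 cells stably carrying hCAR and a CYP2B6-2.2kb reporter were plated 4 h, then given compounds at 15 concentrations plus PK11195 (final 0.75 uM). After 23 h at 37 C, viability was read by CellTiter-Fluor fluorescence.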

[3] = qHTS assay to identify small molecule antagonists of the constitutive androstane receptor (CAR) signaling pathway - cell viability counter screen (AID 1224837); further: nearly all actives have a fitted effect of over 45% in size; further: potency means the concentration at half of the fitted maximal effect
Summary of the method: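 Cytotoxicity counter-screen: CellTiter-Fluor fluorescence after 23 h compound exposure (15-point qHTS) in double-stable HepG2-CYP2B6-hCAR cells, with 50 nM CITCO added.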

[4] = biological target: Nuclear receptor subfamily 1 group I member 3 (Homo sapiens) (UniProt Q14994); assay: qHTS assay to identify small molecule agonists of the constitutive androstane receptor (CAR) signaling pathway (AID 1224839); further: nearly all actives have a fitted effect of over 15% in size; further: potency means the concentration at half of the fitted maximal effect;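 on activation: HepG2 cells stably carrying human CAR and a CYP2B6 luciferase reporter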
Summary of the method: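 HepG2 cells stably expressing hCAR and a CYP2B6-2.2kb luciferase reporter were treated with compounds at 15 concentrations plus 0.75 uM PK11195 (final) for 24 h at 37 C; luminescence was read after ONE-Glo addition.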

[5] = qHTS assay to identify small molecule antagonists of the estrogen related receptor signaling pathway with the pleiotropic PPARgamma coactivator (PGC) from Tox21 10K library - cell viability counter screen (AID 1224840; active means well fitted cell-killing curve with a large enough effect in the repeat runs, not every such curve was filed as active; further: nearly all actives have a fitted effect of over 40% in size)
Summary of the method: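 Counter-screen for cytotoxicity: after 17.5 h compound exposure at 37 C, CellTiter-Fluor reagent added to PGC/ERR cells for 30 min and fluorescence read. Cells were seeded at 2,000 per well 6 h before dosing.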

[6] = qHTS assay to identify small molecule antagonists of the estrogen related receptor signaling pathway with the pleiotropic PPARgamma coactivator (PGC) from Tox21 10K library (AID 1224841; call rule not given here; further: actives are mostly falling curves and most rising ones were filed inactive; nearly all actives have a fitted effect of over 50% in size; further: potency means the concentration at half of the fitted maximal effect)
Summary of the method: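 Luminescence (One-Glo, 30 min at room temperature) after 18 h compound treatment at 37 C of PGC/ERR reporter cells plated at 2,000 cells/well and settled 6 h beforehand.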

[7] = qHTS assay to identify small molecule agonists of the estrogen related receptor signaling pathway with the pleiotropic PPARgamma coactivator (PGC) from Tox21 10K library (AID 1224842); further: nearly all actives have a fitted effect of over 15% in size; further: potency means the concentration at half of the fitted maximal effect
Summary of the method: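 Luminescence from One-Glo (30 min, room temperature) measured after PGC/ERR cells had 18 h at 37 C with pinned compound (23 nL in DMSO). Cells had been seeded at 2,000 per well and pre-incubated 6 h.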

[8] = biological target: Thyrotropin receptor (Homo sapiens) (UniProt P16473); assay: qHTS assay to identify small molecule agonists of the thyroid stimulating hormone receptor (TSHR) signaling pathway (AID 1224843; calls by dose curve; further: nearly all actives have a fitted effect of over 45% in size; further: potency means the concentration at half of the fitted maximal effect)
Summary of the method: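 Agonist activity read as cAMP rise via d2/cryptate HTRF competition, 1 h room-temperature detection, in HEK293 cells expressing TSHR. Fifteen-point titrations, each run in triplicate, with a 30 min room-temperature incubation beforehand.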

[9] = qHTS assay to identify small molecule agonists of the hypoxia (HIF-1) signaling pathway - cell viability counter screen (AID 1224844; calls by dose curve; further: nearly all actives have a fitted effect of over 50% in size; further: potency means the concentration at half of the fitted maximal effect)
Summary of the method: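 Cytotoxicity measured by CellTiter-Glo ATP luminescence in the wells also read for beta-lactamase signal. Cells were HRE-bla ME-180 (2,000/well, 0.5% dialyzed FBS), exposed to compounds for 17 h at 37C.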

[10] = qHTS assay to identify small molecule agonists of the hypoxia (HIF-1) signaling pathway (AID 1224846; active means well fitted activation curve with a large enough effect in the signal ratio in the repeat runs, not every such curve was filed as active; the % refers to the signal ratio)
Summary of the method: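 Compounds added to ME-180 cells carrying hypoxia-response-element beta-lactamase reporter (0.5% dialyzed FBS, 5 h preplating), 17 h at 37C; agonist activity detected by CCF4-AM B/G FRET read-out.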

[11] = qHTS assay to identify small molecule agonists of H2AX - cell viability counter screen (AID 1224847; calls by dose curve; further: nearly all actives have a fitted effect of over 30% in size; further: potency means the concentration at half of the fitted maximal effect)
Summary of the method: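 Wild-type CHO-K1 cells (10% FBS medium) were plated overnight at 37C, exposed to compounds at 15 concentrations for 3 hr at 37C (0.76% DMSO final), and viability was read as CellTiter-Glo luminescence after 30 min at room temperature.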

[12] = qHTS assay to identify small molecule antagonists of the estrogen related receptor (ERR) signaling pathway from Tox21 library (AID 1224848); further: nearly all actives have a fitted effect of over 50% in size; further: potency means the concentration at half of the fitted maximal effect
Summary of the method: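 Luciferase luminescence (ONE-Glo, 30 min room temperature) was the read-out. Cells of the NTP-supplied ERR line, 2,000 per well, were given 6 h at 37 C before compound addition in DMSO and 18 h exposure at 37 C.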

[13] = qHTS assay to identify small molecule agonists of the estrogen related receptor (ERR) signaling pathway from Tox21 library (AID 1224849; calls by dose curve; further: nearly all actives have a fitted effect of over 15% in size); details: ERR reporter cell line, ONE-Glo luciferase, 18 h; at 92.4 µM (top of the series)
Summary of the method: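 Luminescent agonist read-out (One-Glo, 30-minute room-temperature incubation) following 18-hour compound treatment at 37 C of the ERR cell line, which had been plated 6 hours before dosing.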

[14] = qHTS RealTime-Glo MT Cell Viability Assay in HepG2 cells - 24 hour (AID 1224867); further: nearly all actives have a fitted effect of over 50% in size
Summary of the method: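 Luminescence read-out: viable HepG2 cells reduce a prosubstrate to a NanoLuc substrate, giving a signal proportional to live cell number. Reads taken at 0, 8, 16, 24, 32 and 40 h of compound exposure at 37 C.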

[15] = qHTS RealTime-Glo MT Cell Viability Assay in HEK293 cells - 32 hour (AID 1224868); further: nearly all actives have a fitted effect of over 50% in size; further: potency means the concentration at half of the fitted maximal effect
Summary of the method: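 Nonlytic real-time viability readout: viable cells convert prosubstrate to NanoLuc substrate, giving luminescence proportional to live cell number. HEK293, 600 cells/well, compound added after 5 h, continuous culture at 37 C.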

[16] = A CellTox Green Cytotoxicity Assay to monitor cytotoxicity in HEK293 cells - 0 hour (AID 1224869); further: nearly all actives have a fitted effect of over 50% in size
Summary of the method: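 Fluorescence from a DNA-binding dye excluded by viable cells was measured repeatedly in the same HEK293 wells (600 cells/well) during continuous compound exposure at 37 C. Each assay gives one read point: 0, 8, 16, 24, 32 or 40 h.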

[17] = qHTS assay to identify small molecule antagonists of the estrogen related receptor (ERR) signaling pathway from Tox21 library - cell viability counter screen (AID 1224834); further: nearly all actives have a fitted effect of over 30% in size; further: potency means the concentration at half of the fitted maximal effect
Summary of the method: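 CellTiter-Fluor fluorescence, read after 30 min at 37 C, measures viability of ERR cells. Cells plated at 2,000/well and incubated 6 h before pin-tool compound addition, then exposed 17.5 hours at 37 C.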

[18] = biological target: Nuclear receptor subfamily 1 group I member 3 (Homo sapiens) (UniProt Q14994); assay: qHTS assay to identify small molecule antagonists of the constitutive androstane receptor (CAR) signaling pathway (AID 1224838); further: nearly all actives have a fitted effect of over 40% in size
Summary of the method: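 Antagonism measured as luciferase signal (ONE-Glo, 30 min, room temperature) in CAR-stimulated cells: HepG2-CYP2B6-hCAR double-stable line exposed 24 hr at 37 C to compound in a 15-point series plus 50 nM CITCO.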

[19] = qHTS assay to identify small molecule agonists of H2AX (AID 1224845; active means well fitted activation curve with a large enough effect in the signal ratio in the repeat runs, not every such curve was filed as active; the % refers to the signal ratio; further: potency means the concentration at half of the fitted maximal effect)
Summary of the method: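 Phospho-H2AX Ser139 measured by HTRF (ex 320 nm; em 665 and 620 nm) after 24 hr antibody incubation. Compounds, 15 concentrations, 0.76% DMSO, were applied to CHO-K1 cells for 3hr at 37C before lysis.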

Thyrotropin receptor (Homo sapiens), sequence (P16473 whole entry, looked up): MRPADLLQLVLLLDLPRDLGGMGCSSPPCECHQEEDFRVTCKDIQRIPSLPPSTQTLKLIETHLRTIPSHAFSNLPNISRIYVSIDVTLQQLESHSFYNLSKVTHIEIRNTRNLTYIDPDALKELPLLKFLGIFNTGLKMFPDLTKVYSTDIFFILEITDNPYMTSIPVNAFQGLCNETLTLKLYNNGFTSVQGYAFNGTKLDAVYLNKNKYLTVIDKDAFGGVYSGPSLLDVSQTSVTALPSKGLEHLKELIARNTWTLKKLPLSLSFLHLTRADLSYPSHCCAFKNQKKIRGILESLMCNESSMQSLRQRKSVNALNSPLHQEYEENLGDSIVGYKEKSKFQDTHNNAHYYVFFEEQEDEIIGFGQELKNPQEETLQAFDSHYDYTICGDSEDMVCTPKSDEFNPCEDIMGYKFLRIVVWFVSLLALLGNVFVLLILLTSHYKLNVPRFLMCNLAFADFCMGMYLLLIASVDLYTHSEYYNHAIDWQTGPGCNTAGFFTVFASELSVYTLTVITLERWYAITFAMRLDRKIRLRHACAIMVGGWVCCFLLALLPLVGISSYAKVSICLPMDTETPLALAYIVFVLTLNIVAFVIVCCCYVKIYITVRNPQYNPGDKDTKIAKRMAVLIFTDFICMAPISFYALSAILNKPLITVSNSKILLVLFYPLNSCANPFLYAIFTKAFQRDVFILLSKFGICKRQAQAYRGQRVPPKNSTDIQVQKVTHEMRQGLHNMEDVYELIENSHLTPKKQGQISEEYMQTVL
Nuclear receptor subfamily 1 group I member 3 (Homo sapiens), sequence (Q14994 whole entry, looked up): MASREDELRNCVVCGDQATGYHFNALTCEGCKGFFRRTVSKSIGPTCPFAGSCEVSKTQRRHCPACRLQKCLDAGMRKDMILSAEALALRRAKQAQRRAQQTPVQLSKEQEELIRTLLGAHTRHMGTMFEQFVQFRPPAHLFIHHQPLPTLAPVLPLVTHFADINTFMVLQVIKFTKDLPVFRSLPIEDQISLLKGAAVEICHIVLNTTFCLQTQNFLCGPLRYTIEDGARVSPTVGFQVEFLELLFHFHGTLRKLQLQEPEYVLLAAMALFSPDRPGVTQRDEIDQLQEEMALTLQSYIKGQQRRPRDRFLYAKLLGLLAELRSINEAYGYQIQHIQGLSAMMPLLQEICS
Luciferin 4-monooxygenase (Photinus pyralis), sequence (P08659 whole entry, looked up): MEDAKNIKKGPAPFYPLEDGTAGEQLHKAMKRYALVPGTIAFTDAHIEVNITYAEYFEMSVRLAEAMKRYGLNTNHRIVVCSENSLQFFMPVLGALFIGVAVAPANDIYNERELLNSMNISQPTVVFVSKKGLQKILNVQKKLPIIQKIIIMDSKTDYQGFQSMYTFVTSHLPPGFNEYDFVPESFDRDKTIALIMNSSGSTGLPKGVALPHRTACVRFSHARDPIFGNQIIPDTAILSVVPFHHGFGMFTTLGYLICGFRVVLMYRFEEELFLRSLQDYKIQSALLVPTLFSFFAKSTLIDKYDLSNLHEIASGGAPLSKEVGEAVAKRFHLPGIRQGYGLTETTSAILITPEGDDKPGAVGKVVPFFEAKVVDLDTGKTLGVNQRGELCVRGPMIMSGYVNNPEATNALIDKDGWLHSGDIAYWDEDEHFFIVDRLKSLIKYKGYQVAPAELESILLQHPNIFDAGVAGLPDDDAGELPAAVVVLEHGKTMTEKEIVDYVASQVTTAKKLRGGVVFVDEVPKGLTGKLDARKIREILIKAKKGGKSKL

| Structure (SMILES) | Potency [1] | Potency [2] | Potency [3] | Potency [4] | Potency [5] | Potency [6] | Potency [7] | Potency [8] | Potency [9] | outcome [10] | Potency [11] | Potency [12] | activity change, positive = activation [13] | Potency [14] | Potency [15] | Potency [16] | Potency [17] | Potency [18] | Potency [19] |
| --- | --- | --- | --- | --- | --- | --- | --- | --- | --- | --- | --- | --- | --- | --- | --- | --- | --- | --- | --- |
| CCOCN(C(=O)CCl)c1c(C)cccc1CC | inactive | inactive | inactive | 18.3 µM (active) and 15.4 µM (active) | inactive | 36.4 µM (active) and 13.7 µM (active) | inactive | 8.15 µM (active) and inactive | 51.9 µM (active) | inactive | inactive | 23 µM (active) and 27.3 µM (active) | -61% (inactive) and -71.1% (inactive) | inactive | inactive | inactive | – | – | – |
| Cc1ccc2c(c1N)C(=O)c1ccccc1C2=O | – | – | – | 4.28 µM (active) and 7.7 µM (active) | inactive | inactive | 19.1 µM (active) and 9.69 µM (active) | inactive | inactive | inactive | inactive | inactive | 82.1% (active) and 70.5% (active) | inactive | – | inactive | 30.3 µM (active) | inactive | – |
| N#CC(Br)Br | – | inactive | inactive | inactive | inactive | – | – | inactive | inactive | inactive | inactive | – | – | inactive | inactive | inactive | inactive | – | – |
| Nc1ccc(-c2ccc(N)c(N)c2)cc1N | – | – | inactive | – | – | – | – | inactive | inactive | inactive | inactive | – | – | inactive | – | inactive | 48.4 µM (active) | – | – |
| C=CC(=O)OCCO | – | – | inactive | inactive | inactive | – | – | inactive | inactive | inactive | inactive | – | – | inactive | inactive | – | inactive | inactive | – |
| C=CCc1ccc2c(c1)OCO2 | – | – | inactive | inactive | inactive | – | – | inactive | inactive | inactive | inactive | – | – | inactive | – | – | inactive | inactive | – |
| Clc1nc(Cl)nc(Cl)n1 | – | – | inactive | inactive | inactive | – | – | – | inactive | inactive | inactive | – | – | inactive | inactive | inactive | inactive | – | inactive |
| c1ccc(NNc2ccccc2)cc1 | – | – | inactive | – | inactive | inactive | inactive | inactive | inactive | inactive | inactive | inactive | 2.54% (inactive) and 6.77% (inactive) | inactive | inactive | inactive | inactive | – | inactive |
| c1cc(OCC2CO2)ccc1Cc1ccc(OCC2CO2)cc1 (configuration not stated) | – | – | inactive | inactive | – | – | – | inactive | – | – | inactive | – | – | inactive | – | – | – | – | – |
| CC(C)N(C(=O)SCC(Cl)=C(Cl)Cl)C(C)C | – | inactive | inactive | inactive | inactive | – | – | 30.2 µM (active) and 15.4 µM (active) | inactive | inactive | inactive | – | – | inactive | inactive | inactive | inactive | – | inactive |
| CCOC(=S)S | – | – | 32.6 µM (active) | inactive | – | inactive | inactive | inactive | – | – | – | 73 µM (active) | -20.1% (inactive) and -29.8% (inactive) | inactive | inactive | inactive | inactive | – | 28.4 µM (active) |
| O=C(CCl)c1ccccc1 | – | inactive | inactive | – | inactive | – | – | 69.6 µM (active) | inactive | inactive | – | – | – | inactive | – | – | inactive | – | inactive |
| Nc1cccnc1 | – | – | inactive | inactive | inactive | – | – | inactive | inactive | inactive | inactive | – | – | inactive | – | inactive | inactive | inactive | inactive |
| C[C@]12CCC(=O)C[C@@H]1CC[C@@H]1[C@@H]2CC[C@]2(C)[C@@H](O)CC[C@@H]12 | – | inactive | inactive | – | inactive | – | – | – | inactive | – | 79.1 µM (active) | – | – | inactive | 21.6 µM (active) | inactive | 48 µM (active) and inactive | – | – |
